# A selection: hits, their analogues and other compounds. The true share with any hit is near 4.1%.
# TROY NFkB inh – inhibitors of TROY-dependent NF-kB signaling. Q293 LMP1-TROYcd NF-kB luciferase reporter, 4 h. inhibition, % at 10 µM. hit rate 0.98% among 360,000;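 active = compounds whose plate-normalised and pattern-corrected inhibition of the luciferase reporter signal at the single screening dose is 50% or more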
# TRPM1 prom inh – MITF TRPM1 promoter inhibition in SK-MEL-5 cells; SK-MEL-5 TRPM1 promoter luciferase, 24 h; inhibition, % at 12.5 µM; hit rate 0.83% among 330,000; AID 488899;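 active = mean inhibition across replicates of 60% or more, whatever share of single replicates reaches that level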
# TWEAK-Fn14 inh – blocks TWEAK-Fn14 interaction in a reporter cell assay. hit rate 2% among 360,000. inhibition, % at 10 µM. AID 1159606. TWEAK-stimulated Fn14 reporter cells, luciferase luminescence, 8 h; in the data active = inhibition above about 50%
# Peg3 prom inh – inhibitors of Peg3 promoter | HeLa PEG-Prom luciferase reporter, luminescence, overnight | inhibition, % at 20 µM | hit rate 1.7% among 360,000;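 active = inhibition of at least 50% at 20 µM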
# Shn3 inh set2 – inhibitors of Schnurri-3 3'UTR reporter in osteoblasts; inhibition, % at 12.5 µM; Clone20 osteoblast Shn3 3'UTR firefly luciferase, 24 h; hit rate 0.52% among 360,000;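 active = mean inhibition of at least 75% with every replicate also reaching 75%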
# EBV LMP1 NFkB – reduces LMP1-driven NF-kappaB luciferase signal; inhibition, % at 12.5 µM; LMP1-induced NF-kappaB luciferase reporter cells, luminescence; AID 504558; hit rate 0.69% among 350,000; in the data active = inhibition above about 41%
# Hits are given with their value; i = inactive; nt = no result shown.
SMILES,TROY NFkB inh,TRPM1 prom inh,TWEAK-Fn14 inh,Peg3 prom inh,Shn3 inh set2,EBV LMP1 NFkB
O=c1[nH]c(=O)n(-c2cccc3ccccc23)c(O)c1C=NCCCn1ccnc1,i,i,62,i,i,i
Cc1ccc2[nH]c(C)c(CCNCc3cccnc3)c2c1,i,i,i,i,i,i
CCOc1ccc(-c2c(C)n(-c3ccc(OCC)cc3)c3[n+]2CCCCC3)cc1,57,76,87,51,88,i
O=C(c1ccc(N2CCCCCC2)c([N+](=O)[O-])c1)N1CCC2(CC1)OCCO2,i,i,i,i,i,i
COC(=O)C1=C(c2ccc(F)cc2OCc2ccccc2)C[C@@H]2CC[C@H]1N2C(=O)NCc1ccc(C(F)(F)F)cc1,i,i,i,i,93,i
O=P1(NCCCn2cc[n+](Cc3nc4ccccc4[nH]3)c2)C=C(c2ccccc2)OC(c2ccccc2)=C1,i,i,i,i,i,i
NCCc1ccc(OCc2ccccc2)c(OCc2ccccc2)c1,i,98,i,107,i,i
COc1cc2c3cc1Oc1cc(ccc1O)C[C@@H]1c4c(cc(OC)c(O)c4Oc4ccc(cc4)C[C@H]3N(C)CC2)CCN1C,i,i,i,68,i,83
COc1ccc(CCNCc2ccccc2F)cc1OC,i,i,i,i,i,i
COc1ccc(CCNC2CCCCC2)cc1,i,i,i,i,i,i
CCN(CC)c1ccc(CNCCc2ccc(F)cc2)cc1,i,i,i,64,i,i
Cc1ccc(C(O)(c2ccc(C)c(C)c2)C2CN3CCC2CC3)cc1C (configuration not stated),i,83,i,98,i,i
C[C@@H]1CN(C2CCC(C#N)(c3ccc(F)cc3)CC2)CC[C@]1(C(=O)O)c1ccccc1 (some centres not stated),i,i,i,i,i,79
COc1ccc2c(c1)c(C(=O)C(C)N1CCCCC1)c(C)n2C (configuration not stated),i,i,i,i,i,i
CCOc1ccc(-n2c(-c3ccoc3)nc3ccccc3c2=O)cc1,i,i,i,i,i,i
O=c1[nH]cnc2nc(-c3ccc(N(CCCl)CCCl)cc3)[nH]c12,i,i,i,i,i,i
CC(=NCc1ccc2c(c1)OCO2)c1c(O)n(-c2ccc(C)cc2)c(=O)[nH]c1=O,i,i,i,i,i,i
O=C(O)CCCc1ccc(N(CCCl)CCCl)cc1,i,i,i,i,i,i
COc1ccc(C[C@H]2NC[C@H](O)[C@H]2OC(C)=O)cc1,82,83,97,94,94,91
COC(=O)C1=C(c2cc3ccccc3o2)C[C@@H]2CC[C@H]1N2C(=O)NCc1ccco1,i,i,i,i,i,i
CC(C)(C)n1cc(C(=O)c2ccccc2OCCCF)cn1,i,i,i,i,i,i
CC1CCN(C(=O)C(C)Cl)CC1 (configuration not stated),i,i,i,i,i,i
CC(C)(C)n1cc(C(=O)c2ccc3ccccc3c2O)cn1,83,i,88,i,i,i
CC(C)N=C(NC(C)C)N1CC1,i,nt,i,i,i,i
O=c1oc2ccccc2c(O)c1[C@H]1c2ccc(O)cc2Oc2c1c(=O)oc1ccccc21,65,i,i,i,i,i
SMILES,TROY NFkB inh,TRPM1 prom inh,TWEAK-Fn14 inh,Peg3 prom inh,Shn3 inh set2,EBV LMP1 NFkB
O=[N+]([O-])c1ccc(CNCCc2ccccc2)cc1,i,i,98,i,i,i
C=C1C(=O)OC2CC3(C)OC3C3OC3C3=CC(OC3=O)C12 (configuration not stated),i,nt,i,96,94,nt
Fc1ccccc1CNC1CN2CCC1CC2 (configuration not stated),i,i,i,i,i,i
O=P(NC1CCCCC1)(Oc1ccccc1)Oc1ccccc1,i,i,i,i,i,i
N#CC1(c2ccccc2)CCN(C2CC(=O)N(c3ccc(F)cc3)C2=O)CC1 (configuration not stated),i,i,i,i,i,i
C#CC1(OC(=O)c2ccccc2)CC(C)N(C)CC1C (configuration not stated),i,i,i,i,i,i

# Compound activity from PubChem.
